Experimental findings from PubChem BioAssay AID2014 (Sanford-Burnham Center for Chemical Genomics, 2009) are described below.

For this assay, the target named is Polyadenylate-binding protein 1 (Homo sapiens) (UniProt P11940). The experiment in a line: PABP poly(A) RNA binding inhibitors, primary screen, biochemical, fluorescence polarization, uHTS (AID 2014).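 Further: calls also rest on retests at 20 µM and on dose response follow-up.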 To be noted: stronger effect = higher value. In general terms: Polarisation of emitted light reports the rotation of a fluorescent probe.
Sequence of Polyadenylate-binding protein 1 (Homo sapiens) (P11940 whole entry, looked up): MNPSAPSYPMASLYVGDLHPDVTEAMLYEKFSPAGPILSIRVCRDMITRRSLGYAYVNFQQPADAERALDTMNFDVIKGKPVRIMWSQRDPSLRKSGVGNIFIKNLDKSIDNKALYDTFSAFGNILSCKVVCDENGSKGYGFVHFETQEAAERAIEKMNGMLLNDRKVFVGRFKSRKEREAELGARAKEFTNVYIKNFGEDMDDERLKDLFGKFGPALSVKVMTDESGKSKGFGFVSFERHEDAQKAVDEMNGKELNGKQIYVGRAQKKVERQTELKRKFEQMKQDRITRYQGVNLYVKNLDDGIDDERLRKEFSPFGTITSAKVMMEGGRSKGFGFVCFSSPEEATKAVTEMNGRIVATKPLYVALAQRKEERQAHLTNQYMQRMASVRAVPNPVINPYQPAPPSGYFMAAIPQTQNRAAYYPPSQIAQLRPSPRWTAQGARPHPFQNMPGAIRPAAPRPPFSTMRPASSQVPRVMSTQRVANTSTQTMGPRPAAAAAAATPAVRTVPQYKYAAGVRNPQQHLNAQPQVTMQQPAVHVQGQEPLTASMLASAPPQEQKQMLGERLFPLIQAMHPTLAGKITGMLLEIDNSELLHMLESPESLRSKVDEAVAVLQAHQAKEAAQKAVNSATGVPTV

Among all 290,000 compounds or so, about 3,000 (1%) were called active. How the calls were made is not given here. The full list was thinned out, with actives kept by preference.

With `CCCCC1=CC2=CC(=O)C(C)(OC(=O)CC)C(=O)C2=CN1CCCOC(C)C` (stereo unspecified), the inhibition (usually the relative decrease from the control value, in per cent) (at 35 µM) was 34.8% (active) and the inhibition (confirmation repeats, at 20 µM) is 51.1%.
Taken in the same sequence, the figures for `Cn1c(N)cc(-c2ccc(F)cc2)c(C#N)c1=O` were 59.1% (active) and 69.9%.
With `Cc1nc2nc(SCC(=O)NCc3ccco3)nn2c(C)c1Cc1ccccc1`, the inhibition (at 35 µM) is 10.6% (inactive).
Same read-out and setting: for `Cc1ccc(S(=O)(=O)N2CC(C)N(S(C)(=O)=O)C2)cc1` (stereo unspecified) the value was 2% (inactive); for `CN=C1S/C(=C\c2c(OC)cc(OC)cc2OC)C(=O)N1C`, 8.5% (inactive); for `Cc1cccc(C)c1N1C(=O)CN(Cc2ccccc2)C1=S`, 8.2% (inactive).
For the compound `C[C@@H](NC(=O)[C@@H]1Cc2ccccc2CN1)C(=O)NC1CCCC1`, the inhibition (at 35 µM) was 21% (inactive).
On the same count and under the same terms, for `O=C(NC1CCCC1)C1CC(=O)N(c2ccc(F)cc2)C1` (stereo unspecified) the value was -2.5% (inactive); for `Cc1cc(=O)oc(C)c1C(=O)NCc1ccc(F)cc1`, 28.4% (inactive); for `Cc1c(CC(=O)NCCCCCC(=O)O)c(=O)oc2cc3occ(-c4ccccc4)c3cc12`, 15.4% (inactive).
On the same count and under the same terms, for `Cn1c(=O)oc2cc(S(=O)(=O)NCCC(=O)NCc3ccccc3Cl)ccc21` the value was 1% (inactive).
On the same count and under the same terms, the figure for `CC1CCN(S(=O)(=O)c2ccc3[nH]c(=O)ccc3c2)CC1` is -3.1% (inactive).
With `CCc1c(C)nc2cc(-c3cccs3)[nH]n2c1=O`, the inhibition (at 35 µM) is 3.2% (inactive).
On the same count and under the same terms, the figure for `CCN(c1ccccc1)S(=O)(=O)c1cc2c(cc1C)n(C)c(=O)c(=O)n2C` is -2% (inactive); for `Cc1cccc(C)c1NC(=O)CSc1nc2c([nH]1)c(=O)n(C)c(=O)n2C` it is 1% (inactive); for `Cc1cccc2c1cnn2C(=O)CCC(=O)NC1CCCCC1` it is -10.3% (inactive).
Consider `Nc1ccc(S(=O)(=O)NC(=O)c2ccccc2)cc1`, for which the inhibition (at 35 µM) was 50.5% (active) and the inhibition (confirmation repeats, at 20 µM) is 72.5%.
In the case of `Cc1cccc(NS(=O)(=O)c2cc(Cl)ccc2Cl)n1`, for the setting “at 35 µM”, the inhibition is -4.9% (inactive).
Same read-out and setting: for `Cc1cccc2[nH]c(CN(C)C(=O)C3CCC(=O)N(CCc4ccccc4)C3)nc12` (stereo unspecified) the value was -4.2% (inactive); for `CCc1ccc(CNC(=O)C2CCN(c3nnc(C)c4c(C)n(-c5ccc(C)cc5)nc34)CC2)cc1`, -22.4% (inactive); for `O=c1nc2s/c(=C\c3ccco3)c(=O)n2nc1Cc1ccccc1`, 75.7% (active).
`Cc1cccc(N2CCN(C(=O)/C=C/c3ccco3)CC2)c1C`: the inhibition is -10.7% (active) (at 35 µM) and 96.7% (confirmation repeats, at 20 µM).
Turning to `CCOC(=O)N1CCN(C(=O)COc2ccc(Br)cc2)CC1`, the inhibition (at 35 µM) was -4.7% (inactive).
Still for that read-out and setting: the figure for `C=CCn1c(SCc2ccccc2)nc2c1c(=O)[nH]c(=O)n2C` is -1.9% (inactive); for `Cc1nnc(N(Cc2ccco2)C(=O)c2ccno2)s1` it is 68.4% (active); for `CCOC(=O)C1(Cc2ccccc2C)CCCN(C(=O)CCc2c(C)noc2C)C1` (stereo unspecified) it is 2.2% (inactive).
For the compound `COc1ccc(NC(=O)C(CC(C)C)NC(=O)C2CCC(C)CC2)cc1` (stereo unspecified), the inhibition (at 35 µM) is -2.9% (inactive).
Turning to `S=C(NCc1ccco1)Nc1ccc2c(c1)OCCO2`, the inhibition reads like this: (at 35 µM) 76.8% (active); (confirmation repeats, at 20 µM) 58.4%.
As for `Cc1ccc(S(=O)(=O)N(CC(O)CN2CCCCC2)c2cccc([N+](=O)[O-])c2)cc1` (stereo unspecified), the inhibition (at 35 µM) was -2.5% (inactive).
Still for that read-out and setting: for `COC(=O)CCCC1=CC2=C(c3ccccc3)C(=O)C(C)(OC(=O)C3CCCC3)C(=O)C2=CN1c1ccc(OC)cc1` (stereo unspecified) the value was 12.6% (inactive).
Same read-out and setting: the figure for `O=C(CN1CCC(O)(c2cccc(C(F)(F)F)c2)CC1)NCCc1ccccc1` is -5% (inactive); for `CCCn1c(C)cc(/C=C(\C#N)C(=O)OCC(=O)Nc2cc(OC)c(OC)c(OC)c2)c1C` it is -0.7% (inactive); for `Cc1ccc(CNC(=O)CCN2C(=O)[C@@H]3Cc4ccccc4CN3C2=O)cc1` it is 10.4% (inactive).
Take `COc1ccccc1-n1c(-c2cc(-c3ccco3)[nH]n2)n[nH]c1=S`: the inhibition reads like this: (at 35 µM) 39% (active); (confirmation repeats, at 20 µM) 56.9%.
As to `CCC1CCCCN1C(=O)CSc1nc2c(c(=O)n1C)SC(C)C2` (stereo unspecified), the inhibition (at 35 µM) is -9% (inactive).
`O=C(NCc1ccccn1)c1cc(Br)ccc1Cl`: the inhibition (at 35 µM) was 0.7% (inactive).
The same measure, in the same setting: the figure for `Cc1ccc(C(=O)Nc2nnc(-c3cccs3)s2)cc1C` is 4.7% (inactive); for `CCc1ccc(N2CC(C(=O)N3CCCCCC3)CC2=O)cc1` (stereo unspecified) it is -12.2% (inactive); for `NC(=O)c1c(NC(=O)c2ccccc2)sc2c1CCCC2` it is 3.6% (inactive).
Regarding `Cc1ccc(C)n1C(Cc1ccccc1)C(=O)O` (stereo unspecified), the inhibition (at 35 µM) is 69.6% (active).
Take `CC1CCN(C(=O)c2ccc3c(=O)n4c(nc3c2)CCCCC4)CC1`: the inhibition (at 35 µM) is 3.8% (inactive).
As for `CC1CSc2nnc(CCc3ccccc3)n21` (stereo unspecified), the inhibition (at 35 µM) is -2.9% (inactive).
For `COc1cc(CO)ccc1OCC(=O)Nc1cccc2ccccc12`, the inhibition (at 35 µM) is -6.9% (inactive).
As for `CN(C(=O)c1c(Cl)cnn1C)C12CC3CC(CC(C3)C1)C2`, the inhibition (at 35 µM) is 86.8% (active) and the inhibition (confirmation repeats, at 20 µM) was 75%.
For `Cc1cc(Cl)c2oc(C(=O)NC(C)c3ccncn3)c(C)c2c1` (stereo unspecified), for the setting “at 35 µM”, the inhibition is -10% (inactive).
On to `COc1ccc(C(=O)CSc2nnc(COc3ccccc3)n2Cc2ccco2)cc1`, for which the inhibition (at 35 µM) is -8.1% (inactive).
As to `Cc1cccc(N2CCN(C(C)C(=O)N3CCc4ccccc43)CC2)c1C` (stereo unspecified), the inhibition (at 35 µM) was -1.2% (inactive).
For `O=C(CCS(=O)(=O)c1ccc(Br)cc1)NCCc1ccc(Cl)cc1`, the inhibition is 19.8% (inactive) (at 35 µM) and 10.6% (confirmation repeats, at 20 µM).
